Source: PubChem BioAssay
MBD2 inh = inhibitors of human MBD2 binding to methylated oligonucleotide; Q9UBB5; TR-FRET; inhibition, % at 4.4 µM; 370,000 compounds, 0.31% hits; AID 686964; in the data active = inhibition above about 13%
UHRF1 MBD2 ctr = human UHRF1 methylated DNA binding inhibitors; inhibition, % at 4.4 µM; UHRF1 binding to methylated oligo, TR-FRET; 370,000 compounds, 0.75% hits; in the data active = inhibition above about 21%;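 note: UHRF1 SRA domain binding a hemimethylated CpG hairpin DNA probe; 0% = median of test compound wells and 100% = reference inhibitor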
Target sequence (Q96T88 whole entry, looked up, the tested form may be a part): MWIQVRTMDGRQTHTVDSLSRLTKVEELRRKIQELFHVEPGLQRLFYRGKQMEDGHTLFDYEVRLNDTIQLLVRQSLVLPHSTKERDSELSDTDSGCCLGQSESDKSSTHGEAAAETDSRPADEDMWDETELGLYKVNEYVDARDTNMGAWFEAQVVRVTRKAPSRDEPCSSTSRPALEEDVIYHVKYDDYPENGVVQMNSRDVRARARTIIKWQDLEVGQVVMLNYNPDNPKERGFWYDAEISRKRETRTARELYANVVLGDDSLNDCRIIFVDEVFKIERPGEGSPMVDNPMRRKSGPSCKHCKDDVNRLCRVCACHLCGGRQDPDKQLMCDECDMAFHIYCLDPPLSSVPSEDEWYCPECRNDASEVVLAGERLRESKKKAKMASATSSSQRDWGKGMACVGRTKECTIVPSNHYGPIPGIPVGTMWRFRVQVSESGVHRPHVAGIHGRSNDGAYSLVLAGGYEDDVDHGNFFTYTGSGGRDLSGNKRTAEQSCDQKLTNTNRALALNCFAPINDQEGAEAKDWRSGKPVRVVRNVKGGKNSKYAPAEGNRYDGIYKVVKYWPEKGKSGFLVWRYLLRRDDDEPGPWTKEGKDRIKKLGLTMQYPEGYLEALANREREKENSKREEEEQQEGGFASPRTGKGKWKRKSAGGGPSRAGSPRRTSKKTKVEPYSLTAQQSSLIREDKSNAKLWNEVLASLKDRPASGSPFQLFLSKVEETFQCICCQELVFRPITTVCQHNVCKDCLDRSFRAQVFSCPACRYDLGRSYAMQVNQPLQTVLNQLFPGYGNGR
LEDGF integ inh = blocks HIV-1 LEDGF/p75-dependent DNA integration. 370,000 compounds, 0.64% hits. inhibition, % at 3.7 µM. TR-FRET IN-LEDGF/p75 DNA integration, Eu/Cy5;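 active = inhibition above the screen-wide mean plus 3 SD, cut at about 13% in these data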;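 note: signal is the Cy5 over europium emission ratio at 671 and 618 nm; 0% = plate median of compound wells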
DNMT1 inh = inhibitors of human DNMT1 | P26358 | DNMT1 molecular beacon, Hinp1I cleavage, fluorescence | inhibition (reported as % activation of signal), % at 10 µM | 360,000 compounds, 0.83% hits | AID 588458; in the data active = inhibition above about 50%
PG9 binder = small molecules binding HIV-1 gp120 antibody PG9; TR-FRET gp120-PG9 antibody binding; AID 624416; 360,000 compounds, 0.43% hits; inhibition, % at 6.7 µM; in the data active = inhibition above about 8.5%
rCAG RNA binder = molecules binding r(CAG) RNA repeats; r(CAG) RNA repeat, TO-PRO-1 dye displacement fluorescence; inhibition, % at 3 µM; 370,000 compounds, 1.3% hits;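 active = inhibition above the plate cutoff, the mean of all test compounds on that plate plus 3 SD, cut at about 35% in these data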;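 note: 0% = DMSO alone and 100% = 100 µM mitoxantrone as full dye displacement; higher means more dye released from RNA so lower well fluorescence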
IN multimer up = activates HIV-1 integrase multimerization in LEDGF counter-screen; shares compounds with LEDGF integ inh; AID 1053131; activation, % at 7.7 µM; TR-FRET HIV-1 integrase multimerization, biochemical; 2,000 compounds, 17% hits; in the data active = activation above about 8.9%
TR-FRET interf = TR-FRET optical interference, LEDGF/p75 integration counter-screen; shares compounds with LEDGF integ inh; TR-FRET optical interference counterscreen, HIV-1 IN multimerization; inhibition, % at 7.7 µM; 2,000 tested, under 10 active; AID 1053135;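 active = inhibition above the mean over all tested compounds plus 3 SD, which no compound reached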;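 note: 0% = integrase with antibodies and DMSO and 100% = antibodies without integrase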
IN-LEDGF confirm = LEDGF/p75-dependent HIV-1 integration inhibition, confirmation | 2,000 compounds, 36% hits | inhibition, % at 3.7 µM | TR-FRET LEDGF/p75-dependent HIV-1 integration, biochemical | shares compounds with LEDGF integ inh; in the data active = inhibition above about 14%
Numbers without * were called inactive; x = no result shown. Only some compounds are listed: those with a hit (about 3.5% of all), similar ones and a draw of the others.

SMILES | MBD2 inh | UHRF1 MBD2 ctr | LEDGF integ inh | DNMT1 inh | PG9 binder | rCAG RNA binder | IN multimer up | TR-FRET interf | IN-LEDGF confirm
O=S1(=O)c2ccc(N3CCC[C@@H]3CO)cc2O[C@H]2CCN1C2 | 0 | 2 | -3 | x | x | 4 | x | x | x
c1ccc(COC2COC3C(OCc4ccccc4)COC23)cc1 (configuration not stated) | 3 | -1 | -3 | 5 | 0 | -1 | x | x | x
CCOC(=O)C1CCN(C2=C(NS(=O)(=O)c3ccc(Cl)cc3)C(=O)c3ccccc3C2=O)CC1 | -7 | -9 | 2 | -10 | -3 | 2 | x | x | x
N#CC1=C(N)Oc2cc(O)c(C=Nc3ccccc3)cc2C1c1ccccc1 (configuration not stated) | 2 | -1 | 20* | -3 | -1 | 4 | 3 | -15 | 19*
Clc1ccc(CN2CCN(c3ncccn3)CC2)cc1 | 0 | 0 | 7 | 1 | -2 | 2 | x | x | x
Cc1ccc(S(=O)(=O)N2CCOCC2)cc1C(=O)OCC(=O)NC1CC1 | 4 | -1 | 2 | -2 | 0 | 0 | x | x | x
CC(C)c1ccc(OCCCN2CCC(C(O)(c3ccccc3)c3ccccc3)CC2)cc1 | -6 | 0 | 5 | x | -1 | 1 | x | x | x
O=C(OC12CCCN(C1)/C(=C/c1cccc(Cl)c1)C2)c1cccc(F)c1 (configuration not stated) | -2 | 1 | 2 | x | x | 0 | x | x | x
Cc1cc(C(=O)O)ccc1-c1ccc(CO)o1 | 1 | 1 | 3 | 6 | 0 | -1 | x | x | x
COc1ccc(OC)c(/C=C/c2ccnc3ccccc23)c1 | -3 | 4 | 25* | -3 | 0 | -1 | 1 | -4 | -10
COc1ccc([C@H]2C[C@H](O)[C@@H](n3cc(COC(=O)c4ccccc4)nn3)CN2CC2CCCCC2)cc1 | 1 | 2 | 28* | -18 | -2 | 6 | -1 | 3 | -1
CC(C(=O)O)N1C(=O)/C(=C/c2cccn2C)SC1=S (configuration not stated) | -18 | -18 | 0 | 3 | 0 | 0 | x | x | x
CC(=O)Nc1ccc(-c2ccnc3c2CC(C(=O)Nc2ccc(Cl)c(C(F)(F)F)c2)O3)cc1 (configuration not stated) | -1 | 1 | 37* | -9 | 1 | 6 | 0 | -1 | -1
Cc1nnc(N/N=C/c2ccc(Br)cc2)n1N | 2 | 8 | 47* | -3 | -4 | 1 | 0 | -1 | -3
CCc1ccc(/C(C)=N/NC(=O)CNC(=O)/C=C/c2ccccc2OC)cc1 | 9 | -1 | -1 | -1 | 0 | 3 | x | x | x
Cc1ccc(NC(=O)C2CCN(S(=O)(=O)c3c(C)noc3/C=C/c3ccco3)CC2)nc1 | 0 | 2 | 1 | -5 | 0 | 11 | x | x | x
OC(c1ccccc1)(c1ccccc1)C1CCN(CCCOc2ccc(C(F)(F)F)cc2)CC1 | -1 | 2 | 1 | x | -3 | 0 | x | x | x
CCc1ccc(-n2c(=S)sc3c(=O)[nH]c(SCC(=O)NC4CCCCC4)nc32)cc1 | 6 | 5 | -4 | -1 | -1 | 9 | x | x | x
O=C(CN1CCCCC1)NNc1nc(-c2ccccc2)c2cc(Br)ccc2n1 | -4 | -3 | 19* | 3 | 0 | -1 | 1 | -5 | -8
Cc1cc2c(c(=O)n1Cc1ccccn1)C(C(C)C)C(C#N)=C(N)O2 (configuration not stated) | 3 | 12 | 17* | 4 | 1 | 1 | 0 | 1 | -7
Cc1cccnc1NC(=O)C1CCN(S(=O)(=O)c2c(C)noc2/C=C/c2ccco2)CC1 | 1 | -2 | 24* | -2 | -4 | 9 | 0 | -2 | -11
Cc1noc(/C=C/N(C)C)c1S(=O)(=O)N1CCCC(C(=O)NCc2cccs2)C1 (configuration not stated) | -3 | -1 | 17* | 3 | 1 | 16 | 0 | -2 | -6
CC1(C)CC(=O)C(C(C2=C(O)CC(C)(C)CC2=O)c2ccc([N+](=O)[O-])cc2)C(=O)C1 (configuration not stated) | -1 | 2 | 40* | -9 | -1 | 4 | 0 | -2 | -8
CC(C)NC[C@@H](O)c1ccc(O)c(O)c1 | -7 | -2 | 16* | -1 | -3 | 8 | 4 | -21 | 21*
CCOC(=O)c1c(C)[nH]c(N=Nc2cc(C(=O)O)cc(C(=O)O)c2)c1C | -1 | 11 | 14* | 21 | -5 | 20 | 9 | -45 | 2
SMILES | MBD2 inh | UHRF1 MBD2 ctr | LEDGF integ inh | DNMT1 inh | PG9 binder | rCAG RNA binder | IN multimer up | TR-FRET interf | IN-LEDGF confirm
O=S(=O)(Nc1ccc(-c2nc3cccnc3s2)cc1)c1cccs1 | 6 | -1 | 0 | 3 | 0 | 8 | x | x | x
N#Cc1ccc(/C=N/NC(=S)Nc2ccc(S(=O)(=O)N3CCOCC3)cc2)cc1 | -4 | -6 | -1 | -3 | -2 | 8 | x | x | x
[N-]=C=C1C(=O)NC(=O)C([n+]2ccc(-c3ccncc3)cc2)C1c1ccccc1C(F)(F)F (configuration not stated) | -5 | -3 | -7 | -22 | -1 | 34 | x | x | x
Cc1ccc(S(=O)(=O)N2C[C@H]3C(=O)C[C@@H](c4ccc(Cl)cc4)N(S(=O)(=O)c4ccccc4C)[C@H]3C[C@H]2c2ccc(Cl)cc2)cc1 | 3 | -2 | -4 | -4 | -1 | 13 | x | x | x
CC1=CC(C)(C)N2C(=O)C(=Nc3ccc(O)cc3)c3cccc1c32 | -23 | -11 | 17* | -18 | -13 | 11 | 19* | -68 | 45*
Cc1cccc(CNc2ncnc3ccc(-c4ccc5c(c4)OCO5)cc23)c1 | -6 | -6 | 15* | -9 | -2 | 7 | 0 | 0 | -10
C/C(=N\NC(=O)c1nnn(-c2nonc2N)c1-c1cccs1)c1cccc(O)c1 | -2 | 1 | 1 | -1 | -2 | 4 | x | x | x
Cc1noc(/C=C/N(C)C)c1S(=O)(=O)N1CCC(C(=O)O)CC1 | -1 | 3 | 17* | 5 | -2 | 18 | -1 | 7 | 2
Cc1nnc(N/N=C/c2ccc(-c3ccc(Br)cc3)o2)n1N | -6 | 2 | 49* | -6 | -5 | 6 | 0 | 1 | -5
COc1ccc(Cn2c(NC(=O)c3ccccc3)nc(Cc3ccccc3)c2Cc2ccccc2)cc1 | -1 | -3 | 14* | x | x | 6 | 0 | 2 | 14*
O/N=C/c1cc(Br)ccc1OCc1ccc(F)cc1 | 0 | -2 | 1 | -11 | -2 | 4 | x | x | x
Cc1nnc(N/N=C\c2ccc(-c3cccc(C(=O)O)c3)o2)n1N | -5 | 6 | 53* | -3 | -13 | 1 | 5 | -19 | 0
CCCn1c(NC(=O)c2ccccc2)nc(Cc2ccccc2)c1Cc1ccccc1 | 2 | 0 | 15* | x | x | 6 | 2 | -8 | 25*
CC(C)C[C@@H](CN)NC(=O)c1nc[nH]c1C(=O)N[C@@H](C)C(=O)CNC[C@H](CC(C)C)NC(=O)c1nc[nH]c1C(=O)N[C@@H](CC(=O)O)C(=O)O | -2 | 5 | -3 | 4 | 0 | 4 | x | x | x
Cc1ccc(OCC(=O)N(Cc2ccccc2)c2ccccn2)cc1 | -5 | 0 | 52* | -1 | -1 | -8 | -4 | 13 | -5
CC(=O)c1ccc(NC(=O)C(C)OC(=O)/C=C/c2ccco2)cc1 (configuration not stated) | -8 | 6 | 19* | 19 | 0 | 21 | 1 | -6 | 3
